The source made the active and inactive calls.

One assay has as its target Albumin (Bos taurus) (UniProt P02769). Kind of assay: compounds binding labelled BSA control protein – biochemical, small-molecule microarray, Alexa647 label, 635/667 nm fluorescence, artefact control for SMM control protein annotation, profiling panel (AID 1118).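 Further: score merges 667 nm emission intensity and signal-to-noise per printed compound spot.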 The note with it: BSA-A647 binding, fluorescence 635 nm, higher = more signal.
A short description of assay [1]: probe aXIP binding to arrayed compounds – biochemical, NeuroSMM set, 635/667 nm fluorescence, primary screen (AID 1119).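 Further: probe is the protein aXip251-270 applied at 1 µg/mL to compound-printed slides; binding of probe to printed compounds measured as 667 nm fluorescence plus signal to noise.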 The note with it: small-molecule microarray, higher = more signal, called active from +8 up or from −8 down.
Assay [2] can be described thus: probe aNOTCH3 binding on compound microarray – biochemical, small-molecule microarray, 635/667 nm fluorescence, primary screen (AID 1120).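 Further: probe is a biotin-tagged antibody raised against NOTCH3 rather than NOTCH3 protein; score merges spot fluorescence near 667 nm with spot signal to noise.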 The following applies: higher = more signal.
Assay [3] is described as follows: probe aNOTCH2 binding on compound microarray – biochemical, small-molecule microarray, 635/667 nm fluorescence, primary screen (AID 1121).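 Further: score merges feature fluorescence read at 667 nm with its signal to noise.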 The following applies: higher = more signal.
The target of assay [4] is Carbonic anhydrase 2 (Homo sapiens) (UniProt P00918). Description: compounds binding carbonic anhydrase 2 – biochemical, small-molecule microarray, Alexa647-labelled CAII, profiling panel (AID 1122). The note with it: CAII-A647 binding fluorescence, higher = more signal.
The nature of assay [5]: COS7 lysate on small-molecule microarray, probe aHis, 635 nm (AID 1123).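 Further: z-score combines 667nm fluorescence intensity with signal-to-noise per printed compound spot.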 The note with it: COS7 cell lysate, fluorescence, higher = more signal.
A short description of assay [6]: probe aLAP1 signal on lysate-treated microarray – cell lysate, small-molecule microarray, COS7 lysate, primary screen (AID 1124).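 Further: lysate comes from COS7 cells expressing LAP1 and is applied at 0.3 µg/mL; score merges spot fluorescence near 667 nm with signal-to-noise over triplicate slides.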 The note with it: probe aLAP1, fluorescence, higher = more signal.
The subject of a further assay is Sam68 (KHDRBS1). Kind of assay: compounds binding KHDRBS1 protein – biochemical, small-molecule microarray, 635 nm fluorescence, primary screen (AID 1125).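 Further: score merges 667 nm channel intensity with signal to noise over triplicate slides.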 The following applies: higher = more signal.
Assay [7] relates to Chordin-like protein 2 (CHRDL2). Kind of assay: compounds binding chordin-like 2 – biochemical, small-molecule microarray, 635 nm fluorescence, primary screen (AID 1126).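 Further: printed compound slides probed with Chrdl2 protein at 4 µg/mL for 1 h at 4 C; score merges 667 nm emission intensity with signal to noise over three replicate slides.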 The following applies: fluorescence 635 nm, higher = more signal.
The target in assay [8] is Concanavalin-A (Canavalia ensiformis) (UniProt P02866). Kind of assay: compounds binding concanavalin A lectin – biochemical, small-molecule microarray, Alexa647 label, 635 nm, artefact control for SMM control protein annotation, primary screen (AID 1127).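 Further: z combines 667 nm emission intensity with signal-to-noise across three replicate slides.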 The note with it: ConA-A647 binding fluorescence, higher = more signal.
Concanavalin-A (Canavalia ensiformis), sequence (P02866 whole entry, looked up): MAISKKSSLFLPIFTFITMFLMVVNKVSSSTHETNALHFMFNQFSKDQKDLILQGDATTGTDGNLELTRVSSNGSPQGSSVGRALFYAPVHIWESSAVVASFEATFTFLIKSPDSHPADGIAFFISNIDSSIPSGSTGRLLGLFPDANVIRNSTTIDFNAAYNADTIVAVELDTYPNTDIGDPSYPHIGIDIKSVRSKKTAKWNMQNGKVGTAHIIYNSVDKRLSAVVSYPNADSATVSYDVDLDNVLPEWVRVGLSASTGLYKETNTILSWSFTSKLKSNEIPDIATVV
Assay [9] in a line: compounds binding Alexa647 anti-His antibody – biochemical, small-molecule microarray, 635 nm fluorescence, artefact control for SMM control protein annotation, primary screen (AID 1128).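 Further: score merges feature fluorescence with signal-to-noise for each printed compound spot.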 The following applies: higher = more signal.
Assay [10] deals with Human papillomavirus type 1a E7 protein (residues 1-88). Description: HPV1a E7 small-molecule binders, primary screen, biochemical, small-molecule microarray, residues 1-88, 635 nm (AID 1129). The note with it: small-molecule microarray binding, fluorescence 635 nm; higher = more signal.
The target in assay [11] is Focal adhesion kinase 1 (Homo sapiens) (UniProt Q05397). Description: PTK2 protein binding on printed compound slides – biochemical, small-molecule microarray, 635/667 nm fluorescence, BSA, DTT, primary screen (AID 1130).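 Further: composite of spot emission at 667 nm and signal to noise over triplicate slides.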 The following applies: 635 nm fluorescence, higher = more signal.
Focal adhesion kinase 1 (Homo sapiens), sequence (Q05397 whole entry, looked up): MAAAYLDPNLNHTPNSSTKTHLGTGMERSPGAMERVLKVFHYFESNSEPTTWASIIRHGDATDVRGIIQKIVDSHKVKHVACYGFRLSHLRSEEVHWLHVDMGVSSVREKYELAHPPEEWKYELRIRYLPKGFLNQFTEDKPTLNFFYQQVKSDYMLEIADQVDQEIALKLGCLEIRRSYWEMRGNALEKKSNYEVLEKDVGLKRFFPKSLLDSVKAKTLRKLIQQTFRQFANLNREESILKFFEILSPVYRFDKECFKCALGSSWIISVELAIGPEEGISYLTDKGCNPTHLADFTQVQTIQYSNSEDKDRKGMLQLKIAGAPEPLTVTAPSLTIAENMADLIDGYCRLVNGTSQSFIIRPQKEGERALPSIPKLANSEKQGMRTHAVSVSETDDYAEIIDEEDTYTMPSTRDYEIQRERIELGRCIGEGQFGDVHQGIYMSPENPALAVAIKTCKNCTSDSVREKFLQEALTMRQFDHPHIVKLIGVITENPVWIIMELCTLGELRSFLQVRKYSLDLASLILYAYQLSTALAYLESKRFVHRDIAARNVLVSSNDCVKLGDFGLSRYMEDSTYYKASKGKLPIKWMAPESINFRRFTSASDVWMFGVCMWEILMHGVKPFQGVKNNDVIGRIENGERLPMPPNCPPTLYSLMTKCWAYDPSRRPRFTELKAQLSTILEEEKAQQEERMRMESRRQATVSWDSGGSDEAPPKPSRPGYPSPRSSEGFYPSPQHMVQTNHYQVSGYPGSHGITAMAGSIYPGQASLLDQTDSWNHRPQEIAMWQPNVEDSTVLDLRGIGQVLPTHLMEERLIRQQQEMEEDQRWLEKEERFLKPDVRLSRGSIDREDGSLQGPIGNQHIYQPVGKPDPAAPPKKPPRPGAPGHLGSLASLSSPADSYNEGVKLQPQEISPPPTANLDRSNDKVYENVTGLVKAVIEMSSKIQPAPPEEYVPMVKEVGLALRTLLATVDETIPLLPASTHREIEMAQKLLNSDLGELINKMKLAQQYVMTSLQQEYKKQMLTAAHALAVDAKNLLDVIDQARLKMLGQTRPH
The subject of assay [12] is Fibrinogen (Alexa647-labelled). Kind of assay: Alexa647-fibrinogen binding to printed small molecules – biochemical, small-molecule microarray, 635/667 nm fluorescence, artefact control for SMM control-protein annotation, profiling panel (AID 1131).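 Further: z-score merges 667 nm fluorescence with per-spot signal-to-noise over triplicate slides.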 The note with it: fibrinogen-A647 binding fluorescence, higher = more signal.
Assay [13] addresses Follistatin (Homo sapiens) (UniProt P19883). Description: FST protein binding to printed compounds – biochemical, small-molecule microarray, 635/667 nm fluorescence, primary screen (AID 1132). The note with it: 635 nm fluorescence, higher = more signal.
In assay [14] the target is Fibroblast growth factor 2 (Homo sapiens) (UniProt P09038). Kind of assay: basic fibroblast growth factor binding to printed compounds – biochemical, small-molecule microarray, 635/667 nm fluorescence, primary screen (AID 1133). The note with it: FGF2, fluorescence 635/667, higher = more signal.
Fibroblast growth factor 2 (Homo sapiens), sequence (P09038 whole entry, looked up): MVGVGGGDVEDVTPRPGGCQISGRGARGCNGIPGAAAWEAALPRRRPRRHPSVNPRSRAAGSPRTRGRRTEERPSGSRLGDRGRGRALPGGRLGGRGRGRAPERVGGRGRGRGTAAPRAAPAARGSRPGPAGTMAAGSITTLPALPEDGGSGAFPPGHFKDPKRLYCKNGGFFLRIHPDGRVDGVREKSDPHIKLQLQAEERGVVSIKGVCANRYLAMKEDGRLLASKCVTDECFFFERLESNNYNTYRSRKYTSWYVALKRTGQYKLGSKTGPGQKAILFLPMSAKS
The nature of assay [15]: JC-1 mitochondrial potential readout, lung cancer cells – cell-based, A549, JC-1 fluorescence, basal, 24 h, 100 nL, profiling panel (AID 1138).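 Further: A549 lung adenocarcinoma cells under basal conditions with no added stimulus; test concentration not given here.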 The following applies: higher = more signal.
The subject of a further assay is Lefty1. Description: Lefty1 protein binding to printed compounds – biochemical, small-molecule microarray, 635/667 nm fluorescence, primary screen (AID 1139). The following applies: fluorescence 635/667, higher = more signal.
Assay [16] deals with wheat germ agglutinin (Triticum aestivum), Alexa647-labelled. Kind of assay: Alexa647-WGA lectin binding to printed small molecules – biochemical, small-molecule microarray, 635/667 nm fluorescence, artefact control for SMM control-protein annotation, profiling panel (AID 1140).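 Further: score merges 667 nm feature emission with signal to noise over triplicate slides.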 The note with it: WGA-A647 binding, 635 nm fluorescence, higher = more signal.
Assay [17] deals with Luciferin 4-monooxygenase (Photinus pyralis) (UniProt P08659). Description: inhibition of purified Photinus pyralis luciferase – biochemical, luminescence, purified enzyme, 2006 set, primary screen (AID 1141).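 Further: cell-free assay with purified firefly luciferase at 100 ng per well in PBS; test concentration not given here.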 The following applies: purified firefly luciferase, SteadyGlo luminescence, 30 min; higher = more signal, called active from +8 up or from −8 down.
Luciferin 4-monooxygenase (Photinus pyralis), sequence (P08659 whole entry, looked up): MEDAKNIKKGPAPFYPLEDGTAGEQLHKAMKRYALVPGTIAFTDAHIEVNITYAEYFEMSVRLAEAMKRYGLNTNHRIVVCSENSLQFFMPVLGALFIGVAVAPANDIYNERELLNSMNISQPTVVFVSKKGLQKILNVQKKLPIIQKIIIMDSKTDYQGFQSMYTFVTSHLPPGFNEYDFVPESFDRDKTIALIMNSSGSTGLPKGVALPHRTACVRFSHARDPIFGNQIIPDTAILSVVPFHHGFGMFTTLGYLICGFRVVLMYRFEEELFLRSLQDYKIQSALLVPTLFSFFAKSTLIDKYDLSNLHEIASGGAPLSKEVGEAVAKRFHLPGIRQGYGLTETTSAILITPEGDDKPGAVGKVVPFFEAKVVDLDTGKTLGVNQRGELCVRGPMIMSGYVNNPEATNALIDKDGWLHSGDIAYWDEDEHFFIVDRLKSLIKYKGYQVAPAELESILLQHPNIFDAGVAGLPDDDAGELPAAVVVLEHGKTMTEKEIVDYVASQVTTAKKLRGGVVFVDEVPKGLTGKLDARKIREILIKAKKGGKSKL

Follistatin (Homo sapiens), sequence (P19883 whole entry, looked up): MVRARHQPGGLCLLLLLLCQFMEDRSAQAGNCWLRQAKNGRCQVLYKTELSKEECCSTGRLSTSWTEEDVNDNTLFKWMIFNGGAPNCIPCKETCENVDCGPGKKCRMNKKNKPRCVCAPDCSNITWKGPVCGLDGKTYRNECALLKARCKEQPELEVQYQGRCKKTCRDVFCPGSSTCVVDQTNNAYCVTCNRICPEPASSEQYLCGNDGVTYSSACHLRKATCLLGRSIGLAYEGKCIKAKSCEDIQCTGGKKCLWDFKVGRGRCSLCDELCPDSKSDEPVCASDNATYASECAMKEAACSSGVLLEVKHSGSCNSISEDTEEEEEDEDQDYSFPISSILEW
Albumin (Bos taurus), sequence (P02769 whole entry, looked up): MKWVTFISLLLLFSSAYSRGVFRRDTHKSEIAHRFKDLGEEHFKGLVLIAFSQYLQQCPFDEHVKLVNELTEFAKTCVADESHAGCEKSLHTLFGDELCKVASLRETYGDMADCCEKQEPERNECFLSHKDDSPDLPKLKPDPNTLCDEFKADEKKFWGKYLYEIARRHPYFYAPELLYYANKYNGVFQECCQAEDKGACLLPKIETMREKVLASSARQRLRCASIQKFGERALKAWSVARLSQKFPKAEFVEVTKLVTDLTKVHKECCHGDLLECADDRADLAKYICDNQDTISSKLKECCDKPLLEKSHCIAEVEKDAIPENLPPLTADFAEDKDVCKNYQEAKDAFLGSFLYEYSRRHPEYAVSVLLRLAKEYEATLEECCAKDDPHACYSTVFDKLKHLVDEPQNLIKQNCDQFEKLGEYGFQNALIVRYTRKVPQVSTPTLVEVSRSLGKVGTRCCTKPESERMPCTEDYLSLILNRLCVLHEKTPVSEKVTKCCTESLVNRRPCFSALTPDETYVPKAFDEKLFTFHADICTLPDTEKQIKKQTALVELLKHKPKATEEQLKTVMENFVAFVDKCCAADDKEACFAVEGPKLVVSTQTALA

As to `CO[C@H]1COC(=O)CC=C[C@H](C)[C@@H](NS(=O)(=O)c2ccc(C)cc2)COC(=O)CC=C[C@@H]1C`, the composite z-score was -0.498 in the assay with Albumin (Bos taurus); -0.0436 in assay [2]; -0.151 in assay [3]; -0.0698 in [4]; -0.51 in assay [5]; 0.216 in assay [6]. Further, the composite z-score in the assay on Sam68 (KHDRBS1) is 0.165; in assay [7], 0.713; in assay [8], -0.408; in assay [9] it was 2.79; in assay [10], 0.0835; in [11] it was 0.0018. Moreover, the composite z-score in assay [12] is 0.0607; in assay [13] it was 0.932; in assay [14], 0.585; in the assay with Lefty1, 0.819; in [16], -0.0118. The composite Z-score in assay [1] is -0.38 (inactive). The values for the z-score in [15] and in assay [17] were -0.662 and -0.277 (inactive), respectively.
As to `O=C1O[C@@H](c2ccccc2)[C@@H](c2ccccc2)N2[C@@H](c3ccc(O)cc3)[C@]3(C(=O)Nc4ccccc43)[C@@H](C(=O)O)[C@H]12`, the composite z-score in the assay with Albumin (Bos taurus) is 0.592; in assay [2], -0.0903; in assay [3], -0.1; in assay [4], 0.59; in [5], 1.45; in assay [6], 0.448. For the same compound, the composite z-score in the assay with Sam68 (KHDRBS1) is 1.33; in assay [7], -0.903; in assay [8], 0.666; in [9], 3.02; in assay [10] it was 1.2; in assay [11], 0.49. Also, the composite z-score was 0.508 in [12]; -0.167 in assay [13]; -0.352 in assay [14]; -0.351 in the assay on Lefty1; 0.547 in assay [16]. Also, in assay [1], the composite Z-score is 1.76 (inactive). In addition, the z-score is -0.517 in assay [15] and -0.0041 (inactive) in assay [17].
With `O=C1[C@H]2[C@H]3[C@H](O)[C@H](O)CC(=NO[C@@H]4O[C@H](CO)[C@@H](O)[C@H](O)[C@H]4O)[C@H]3CC[C@H]2C(=O)N1Cc1ccccc1`, the composite z-score was -0.258 with Albumin (Bos taurus); 0.0145 in assay [2]; -0.127 in [3]; -0.457 in [4]; 0.904 in assay [5]; 0.0052 in assay [6]. For the same compound, the composite z-score with Sam68 (KHDRBS1) was 1.32; in assay [7], -0.564; in [8], 0.0723; in [9], 0.0948; in assay [10] it was 0.768; in [11] it was 0.0406. Moreover, the composite z-score is -0.187 in [12]; -0.179 in [13]; 0.389 in assay [14]; 0.358 in the assay with Lefty1; -0.0816 in [16]. Also, in [1], the composite Z-score is -0.304 (inactive). The z-score in assay [15] was -0.252; in [17], 0.589 (inactive).
As for `O=C1[C@H]2[C@H]3[C@H](O)[C@H](O)CC(=NO[C@@H]4O[C@H](CO)[C@@H](O)[C@H](O)[C@H]4O)[C@H]3CC[C@H]2C(=O)N1Cc1ccc2c(c1)OCO2`, the composite z-score with Albumin (Bos taurus) was 0.861; in assay [2], -0.0984; in assay [3] it was -0.106; in assay [4], 0.173; in assay [5], 1.42; in assay [6], 0.0185. Besides, the composite z-score is 0.89 in the assay on Sam68 (KHDRBS1); -0.575 in assay [7]; 0.619 in [8]; 1.01 in assay [9]; -0.186 in [10]; 0.0254 in assay [11]. Besides, the composite z-score is 0.762 in assay [12]; -0.164 in [13]; -0.654 in [14]; 0.515 in the assay with Lefty1; -0.205 in [16]. In addition, the composite Z-score in assay [1] was -0.161 (inactive). Besides, the z-score in [15] is 0.531; in assay [17], 0.654 (inactive).
As to `COc1cccc([C@H]2Oc3ccc(OC)cc3C(=NOC(C)CN3CCCc4nc(C)c(C)cc43)[C@@H]2O)c1` (stereo not given in full), the composite z-score was -0.605 in the assay with Albumin (Bos taurus); 0.119 in assay [2]; -0.0527 in assay [3]; 0.431 in [4]; 0.298 in assay [5]; 0.532 in assay [6]. Also, the composite z-score is 1.14 with Sam68 (KHDRBS1); 0.414 in [7]; -1.16 in [8]; 2.41 in assay [9]; 0.857 in assay [10]; 0.394 in [11]. Also, the composite z-score was -0.712 in [12]; 0.073 in [13]; 0.125 in assay [14]; 0.809 in the assay on Lefty1; -0.299 in [16]. Further, the composite Z-score in assay [1] was 0.904 (inactive). Moreover, the results for the z-score in assay [15] and in [17] were 0.128 and 0.149 (inactive), respectively.

The values are drawn from PubChem BioAssay.
